Experimental data published in PubChem BioAssay (NCI).
About 83,000 compounds went through this panel and 20% of them were active in at least one assay; those are over-represented in the sample as a whole.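 48-hour exposure, single concentration, 96-well plates; percent growth endpoint where 0 means no net growth. Active: below 10.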 Values without a mark were called inactive. Calls of active or inactive are those of the source.

These molecules were tested on SW-620 colon (assay: NCI-60 one-dose screen, 48 h (100 = growth as untreated, 0 = no growth, -100 = all killed)). Settings: 10 µM unless noted.

| Structure (SMILES) | growth |
| --- | --- |
| C=C1C(=O)O[C@H]2[C@H]1CC/C(COC(=O)/C=C\C(=O)NCc1ccc(Cn3c(=O)sn(CCCC)c3=O)cc1)=C\CC[C@@]1(C)O[C@@H]21 | -45.5% (active) |
| CN1C[C@@H](c2ccc(Cl)cc2)[C@]2(NC(=S)N(c3ccc(F)c(Cl)c3)C2=O)[C@@]12C(=O)NC1C=CC(Cl)=C[C@H]12 (some centres undefined) | 62.2% |
| c1ccc2[nH]c(SSc3nc4ncncc4[nH]3)nc2c1 | 36.3% |
| CCCCCOC(=O)c1cccc(NC(=O)CN(CC)CC)c1 | 105% |
| CN(CCCCCCCCNc1ccnc2ccccc12)Cc1ccc(-c2ccc(-c3ccc(C#N)cc3)s2)cc1 | -76.3% (active) |
| CN(C)c1ccc2cc(-c3ccc(Cl)c(Cl)c3)c(N)nc2c1 | 30.1% |
| CCN(CC)CC(=O)Nc1cccc(C(=O)OC(C)C)c1 | 115% |
| CN(C)S(=O)(=O)n1cnc([C@@H]2[C@@H]3C(=O)OC[C@@H]3C[C@]23N=CN(Cc2ccccc2)C3=O)c1 | 97.3% |
| O=C(Oc1ccc([N+](=O)[O-])cc1)c1ccc(CBr)cc1 | 94.9% |
| CCN(CC)CCOc1ccc(/C(=C(\C)c2ccc(F)c(OC)c2)c2ccc(Cl)cc2)cc1 | -7.8% (active) |
| CCOC(=O)c1nnn(C(Cc2ccccc2Cl)C(=O)OCC)c1C (centres undefined) | 98% |
| COc1ccc2c(c1)/C(=C\c1sc(=S)[nH]c1O)C(C(=O)O)=N2 | 95.2% |
| Cc1cc(Cc2cc(C)cc(C(C)(C)C)c2O)c(O)c(C(C)(C)C)c1 | 39.8% |
| N#Cc1c(N)nc2c(nnn2-c2cccc(Br)c2)c1N | 96.9% |
| O=C(NCc1cn(Cc2cccc(Oc3ccccc3)c2)nn1)c1cccnc1NCc1ccc(Cl)cc1 | 36.9% |
| Nc1ccc(-c2cc3c(Nc4ccc(OCc5cccc(F)c5)c(Cl)c4)ncnc3s2)cc1 | 74.1% |
| COc1cccc(-c2nc3sccn3c2-c2ccnc(NCCNS(=O)(=O)c3c(Cl)cccc3Cl)c2)c1 | 74.1% |
| CC(=O)OCCc1ccccc1 | 105% |
| NS(=O)(=O)Oc1ccc(-c2sc3cc(O)ccc3c2C(=O)c2ccc(OCCN3CCCCC3)cc2)cc1 | 51.7% |
| NC(=O)c1c(NC(=O)c2ccc(C(F)(F)F)cc2Cl)sc2c1CCC(=O)C2 | -49.7% (active) |
| Cc1c(C)c2c(c(C)c1NC(=O)/C=C\C(=O)O)CCC(C)(CCCC(C)CCCC(C)CCCC(C)C)O2 (centres undefined) | 30% |
| Cl.Fc1c[c-]c(-c2ccccn2)c(F)c1.[Pt].c1ccc([PH+](C[PH+](c2ccccc2)c2ccccc2)c2ccccc2)cc1 | -78.1% (active) |
| O=C(Nc1ccccc1)c1sc(-c2cccc(C(F)(F)F)c2)cc1O | 76.1% |
| COc1ccc(/C(C)=N/NS(=O)(=O)c2ccc(C)cc2)cc1OC | 102% |
| O=C(CC12CC3CC(CC(C3)C1)C2)NCCOCCOCCOCCNC(=O)c1cc2c(o1)C(=O)c1ccccc1C2=O | -10.6% (active) |

These molecules were tested on MCF7 breast in the same assay as above. Settings: 10 µM unless noted.

| Structure (SMILES) | growth |
| --- | --- |
| O=C(O)C1C[C@](O)(c2ccc(F)cc2)[C@@H](c2ccc(F)cc2)O1 (some centres undefined) | 97.5% |
| N=C(N)c1ccc(-c2ccc(-c3ccc(Cl)cc3Cl)o2)cc1 | -73.7% (active) |
| C[N+](C)(C)CCOC(OCC[N+](C)(C)C)(c1ccccc1)c1ccccc1 | 92.8% |
| NC(N)=N/N=C/CO | 98.3% |
| CCCCNC(=O)NS(=O)(=O)c1ccc(N2N=C(c3ccc(C)cc3C)CC2c2ccc(N(C)C)cc2)cc1 (centres undefined) | 37.4% |
| N[C@H]1CCC[C@@H]1NCCCCN1C(=O)c2cccc3cccc(c23)C1=O | 52.8% |
| O=C1Nc2ccccc2/C1=N/N=C/c1c[nH]c2ccccc12 | 72.5% |
| C[C@@H]1CC[C@@H]2[C@@H]1[C@H](OC(=O)/C=C/c1ccccc1)[C@]1(C3CCCCC3)C[C@@H](NC(=O)CO)[C@@]2(C)O1 | 89.6% |
| CCCN1CCN(c2ccc3nc(-c4ccc5nc(-c6ccc(OCC)c(OCC)c6)[nH]c5c4)[nH]c3c2)CC1 | -59.5% (active) |
| CCc1cc(Cc2cc(CC)cc(C(C)(C)C)c2O)c(O)c(C(C)(C)C)c1 | 11.2% |
| CNC(=O)c1c(NC(=O)c2ccc(C(C)(C)C)cc2)sc2c1CCC(=O)C2 | 8.99% (active) |
| CC(C)(C)c1ccc(C(=O)Nc2sc3c(c2C(N)=O)CCC(=O)C3)cc1 | 3.05% (active) |
| COc1ccc(-n2nnc(C(=O)NCCc3c[nH]c4ccc(F)cc34)c2C)cc1 | 95.7% |
| C=CCN1C(=O)[C@]2(SC1=S)[C@H](c1cccc(Cl)c1)CN(C)[C@]21C(=O)NC2C=CC(Cl)=C[C@H]21 (some centres undefined) | 16.9% |
| C=C1C(=O)O[C@H]2[C@H]1CC/C(COC(=O)/C=C\C(=O)NCc1ccc(Cn3c(=O)sn(CCCC)c3=O)cc1)=C\CC[C@@]1(C)O[C@@H]21 | -43% (active) |
| CN1C[C@@H](c2ccc(Cl)cc2)[C@]2(NC(=S)N(c3ccc(F)c(Cl)c3)C2=O)[C@@]12C(=O)NC1C=CC(Cl)=C[C@H]12 (some centres undefined) | 18% |
| c1ccc2[nH]c(SSc3nc4ncncc4[nH]3)nc2c1 | 9.76% (active) |
| CCCCCOC(=O)c1cccc(NC(=O)CN(CC)CC)c1 | 103% |
| CN(CCCCCCCCNc1ccnc2ccccc12)Cc1ccc(-c2ccc(-c3ccc(C#N)cc3)s2)cc1 | -76.5% (active) |
| CN(C)c1ccc2cc(-c3ccc(Cl)c(Cl)c3)c(N)nc2c1 | 24.3% |

| Structure (SMILES) | growth |
| --- | --- |
| CCN(CC)CC(=O)Nc1cccc(C(=O)OC(C)C)c1 | 103% |
| CN(C)S(=O)(=O)n1cnc([C@@H]2[C@@H]3C(=O)OC[C@@H]3C[C@]23N=CN(Cc2ccccc2)C3=O)c1 | 100% |
| O=C(Oc1ccc([N+](=O)[O-])cc1)c1ccc(CBr)cc1 | 75.1% |
| CCN(CC)CCOc1ccc(/C(=C(\C)c2ccc(F)c(OC)c2)c2ccc(Cl)cc2)cc1 | -3.59% (active) |
| CCOC(=O)c1nnn(C(Cc2ccccc2Cl)C(=O)OCC)c1C (centres undefined) | 104% |
| COc1ccc2c(c1)/C(=C\c1sc(=S)[nH]c1O)C(C(=O)O)=N2 | 97.7% |
| Cc1cc(Cc2cc(C)cc(C(C)(C)C)c2O)c(O)c(C(C)(C)C)c1 | 12.8% |
| N#Cc1c(N)nc2c(nnn2-c2cccc(Br)c2)c1N | 71.4% |
| O=C(NCc1cn(Cc2cccc(Oc3ccccc3)c2)nn1)c1cccnc1NCc1ccc(Cl)cc1 | 14.9% |
| Nc1ccc(-c2cc3c(Nc4ccc(OCc5cccc(F)c5)c(Cl)c4)ncnc3s2)cc1 | 26.2% |
| COc1cccc(-c2nc3sccn3c2-c2ccnc(NCCNS(=O)(=O)c3c(Cl)cccc3Cl)c2)c1 | 58.4% |
| CC(=O)OCCc1ccccc1 | 103% |
| NS(=O)(=O)Oc1ccc(-c2sc3cc(O)ccc3c2C(=O)c2ccc(OCCN3CCCCC3)cc2)cc1 | 29.4% |
| NC(=O)c1c(NC(=O)c2ccc(C(F)(F)F)cc2Cl)sc2c1CCC(=O)C2 | 5.41% (active) |
| Cc1c(C)c2c(c(C)c1NC(=O)/C=C\C(=O)O)CCC(C)(CCCC(C)CCCC(C)CCCC(C)C)O2 (centres undefined) | 51.2% |
| Cl.Fc1c[c-]c(-c2ccccn2)c(F)c1.[Pt].c1ccc([PH+](C[PH+](c2ccccc2)c2ccccc2)c2ccccc2)cc1 | -83.7% (active) |
| O=C(Nc1ccccc1)c1sc(-c2cccc(C(F)(F)F)c2)cc1O | 74.7% |
| COc1ccc(/C(C)=N/NS(=O)(=O)c2ccc(C)cc2)cc1OC | 102% |
| O=C(CC12CC3CC(CC(C3)C1)C2)NCCOCCOCCOCCNC(=O)c1cc2c(o1)C(=O)c1ccccc1C2=O | -67.2% (active) |
